Reference: ChEMBL document CHEMBL4808148, “HDAC6 screening dataset using tau-based substrate in an enzymatic assay yields selective inhibitors and activators” (2021)
The whole screen tested about 5,600 compounds, of which about 150 (2.7%) showed an effect of 50% or more. The list comes from a sample in which strong results are over-represented; it also holds similar structures and randomly drawn compounds.

How the values were obtained:
[1] = molecular target: T1, Protein deacetylase HDAC6 (Homo sapiens) (UniProt Q9UBN7); conditions: at 10 µM
T1 sequence (whole entry): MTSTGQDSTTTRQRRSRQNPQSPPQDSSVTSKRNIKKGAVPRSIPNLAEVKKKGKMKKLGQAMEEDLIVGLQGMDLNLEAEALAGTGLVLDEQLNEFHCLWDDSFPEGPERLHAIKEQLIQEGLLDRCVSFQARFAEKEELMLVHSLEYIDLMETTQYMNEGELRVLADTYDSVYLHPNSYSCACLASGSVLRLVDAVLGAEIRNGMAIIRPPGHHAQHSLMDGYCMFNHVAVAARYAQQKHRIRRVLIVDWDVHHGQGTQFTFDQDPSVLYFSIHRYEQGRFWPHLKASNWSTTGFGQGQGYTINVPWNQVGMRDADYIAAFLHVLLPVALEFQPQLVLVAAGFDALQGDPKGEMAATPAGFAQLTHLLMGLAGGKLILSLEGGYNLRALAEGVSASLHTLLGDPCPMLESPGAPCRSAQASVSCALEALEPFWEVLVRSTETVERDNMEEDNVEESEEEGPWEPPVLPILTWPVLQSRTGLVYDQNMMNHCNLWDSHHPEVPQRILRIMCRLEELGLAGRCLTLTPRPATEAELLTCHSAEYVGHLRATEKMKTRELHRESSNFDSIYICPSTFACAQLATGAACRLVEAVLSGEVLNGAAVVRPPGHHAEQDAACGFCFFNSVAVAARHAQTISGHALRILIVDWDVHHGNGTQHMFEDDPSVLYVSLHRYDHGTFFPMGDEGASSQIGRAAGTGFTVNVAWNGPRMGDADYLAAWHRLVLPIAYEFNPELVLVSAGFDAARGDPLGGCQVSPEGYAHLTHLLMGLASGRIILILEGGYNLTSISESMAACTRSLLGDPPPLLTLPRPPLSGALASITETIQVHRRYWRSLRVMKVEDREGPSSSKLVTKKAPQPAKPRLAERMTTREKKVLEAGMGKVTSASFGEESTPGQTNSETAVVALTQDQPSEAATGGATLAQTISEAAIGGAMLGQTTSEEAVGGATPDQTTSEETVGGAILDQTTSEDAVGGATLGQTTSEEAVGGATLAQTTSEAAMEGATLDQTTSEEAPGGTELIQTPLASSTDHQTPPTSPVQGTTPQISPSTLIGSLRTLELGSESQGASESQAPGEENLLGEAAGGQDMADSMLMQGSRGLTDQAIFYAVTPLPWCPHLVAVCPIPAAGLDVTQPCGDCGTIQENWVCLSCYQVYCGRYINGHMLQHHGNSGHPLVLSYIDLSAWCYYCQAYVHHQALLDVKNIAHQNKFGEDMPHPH

[2] = molecular target: Protein deacetylase HDAC6 (Homo sapiens) (UniProt Q9UBN7); conditions: at 10 µM; remark: listed apart in the source

| Compound | inhibition [1] [%] | inhibition [2] [%] |
| --- | --- | --- |
| N#Cc1c[nH]c2c(C(=O)N3CCN(CCc4ccc(F)cc4)CC3)cccc12 | 4.22 | – |
| COC(=O)[C@H](NC(=O)c1cc(-c2ccccc2)nc2ccccc12)c1ccccc1 | 0.79 | – |
| Cc1cc(O)c2c(=O)c3c(O)cc(O)c4c5c(O)cc(O)c6c(=O)c7c(O)cc(C)c8c1c2c(c34)c(c78)c65 | 22.2 | – |
| Cc1nc(N)sc1-c1ccnc(Nc2ccc(N3CCOCC3)cc2)n1 | 71.7 | – |
| O=C(Nc1cccc2c(=O)cc(-c3nnn[nH]3)oc12)c1ccc(OCCCCc2ccccc2)cc1 | 2.83 | – |
| O=C(O)CCc1c(C(=O)O)[nH]c2cc(Cl)cc(Cl)c12 | 4 | – |
| O=C1Nc2cc(Br)ccc2/C1=C1/Nc2ccccc2/C1=N\O | 2.55 | – |
| Oc1cccc(O)c1 | 5.02 | – |
| CCNC(=O)CC[C@@H](N)C(=O)O | -3.08 | – |
| O=c1c2ccccc2nc2n1CCCCC2 | 17.6 | – |
| O=C(c1ccc(CN2CCOCC2)cc1)N1CCN(C2CC2)CC1 | 4.17 | – |
| CCOc1cccc(NC(=O)c2ccc(N3CCCC3)c(C(F)(F)F)c2)c1 | 0.15 | – |
| COc1cccc(N2CCN(C3=Nc4c(F)cccc4[C@H](CC(=O)O)N3c3cc(C(F)(F)F)ccc3OC)CC2)c1 | -7.43 | – |
| Fc1ccc2c(CCNCc3cccc(OCC(F)(F)C(F)F)c3)c[nH]c2c1 | 4.2 | – |
| N[C@H]1C[C@@H]1c1ccc(-c2cccc(O)c2)cc1 | 51.4 | – |
| O=c1c(O[C@@H]2O[C@H](CO)[C@H](O)[C@H](O)[C@H]2O)c(-c2ccc(O)c(O)c2)oc2cc(O)cc(O)c12 | 11.7 | – |
| O=C1NC(=O)/C(=C/c2ccc3c(c2)OC(F)(F)O3)S1 | -1.91 | – |
| Cc1nccc2[nH]c(=O)ccc12 | -0.8 | – |
| COc1ccc(-n2c(SCc3nc(-c4ccc(C)cc4)no3)nnc2-c2ccncc2)cc1 | -7.03 | – |
| Cn1c(NCCN(CCO)CCCc2ccc([N+](=O)[O-])cc2)cc(=O)n(C)c1=O | -7.89 | – |
| COc1cc2c(NC3CCN(C)CC3)nc(N3CCCN(C)CC3)nc2cc1OCCOCCN(C)C | 4.62 | – |
| COC(=O)C1=C(C)NC(C)=C(C(=O)OC/C=C/c2ccccc2)C1c1cccc([N+](=O)[O-])c1 (stereo not drawn) | -8.71 | – |
| Cc1ccnc(NS(=O)(=O)c2ccc(N)cc2)n1 | -3.6 | – |
| CN[C@@H](C)C(=O)N[C@H](C(=O)N1CCC[C@H]1C(=O)Nc1sc(-c2ncco2)nc1-c1ccccc1)C1CCCCC1 | -6.76 | – |
| O=C1NC(=O)/C(=C/c2ccc(-c3ccc(F)cc3O)o2)S1 | 87 | – |
| O=C(O)Cc1cccc2c(=O)cc(-c3ccccc3)oc12 | 2.51 | – |
| CCCOCCn1c(=O)c(N2CCN(CCO)CC2)nc2cnc(-c3ccc(OC)nc3)cc21 | 2 | – |

| Compound | inhibition [1] [%] | inhibition [2] [%] |
| --- | --- | --- |
| NCCNc1ccc(NCCN)c2c1C(=O)c1ccncc1C2=O | 62.5 | – |
| COc1ccc(/C=C/C(=O)O)cc1 | -6.98 | – |
| CC(C(=O)O)c1cccc(C(=O)c2ccccc2)c1 (stereo not drawn) | 4.07 | – |
| COc1ccc(-c2cc(=O)c3c(OC)c(OC)c(OC)c(OC)c3o2)cc1OC | -7.64 | – |
| COc1ccc2c(c1)C(C(=O)N(Cc1ccc(N(C)C)cc1)c1ccc(C(C)C)cc1)CCC2 (stereo not drawn) | -3.38 | – |
| O[C@H]1CC[C@H](Nc2ncc3nc(Nc4c(F)cc(F)cc4F)n([C@H]4CCOC4)c3n2)CC1 | -4.44 | – |
| O=C1Nc2ccccc2C2=NC(CN3CCN(c4ccccc4)CC3)CN12 (stereo not drawn) | -3.43 | – |
| COc1cc2nc(C3CC3)nc(N3CCN(c4ccccc4OC)CC3)c2cc1OC | 0 | – |
| CC(C)(C)c1cc(C(=O)/C=C/c2ccc(C(=O)O)cc2)cc(C(C)(C)C)c1 | 2.42 | – |
| COc1cc(NC(=O)c2ccc(-c3ccc(Cl)cc3)o2)cc(OC)c1 | 4.45 | – |
| CCCCCCCCCCCCCCCC(=O)NCCO | -0.28 | – |
| CCN(CCNC(=O)Nc1ccccc1Br)c1cccc(C)c1 | -8.23 | – |
| N#C/C(=C\c1ccc(O)c(O)c1)C(=O)Nc1ccccc1 | 93.8 | – |
| CN(C)c1ccc(C(=C2C=CC(=[N+](C)C)C=C2)c2ccc(N(C)C)cc2)cc1 | 59.7 | – |
| NC(=O)c1ccc2[nH]ccc2c1 | -7.83 | – |
| Cc1cccc(C#Cc2ccccc2)n1 | 94.7 | – |
| Cn1nc(-c2ccc(C(F)(F)F)cc2)nc2c(=O)n(C)c(=O)nc1-2 | 82.8 | – |
| NCCNS(=O)(=O)c1ccc(Cl)c2ccncc12 | -2.71 | – |
| COc1ccc(-c2c(C)c(C(=O)NN3CCCCC3)nn2-c2ccc(Cl)cc2Cl)cc1 | 3.52 | – |
| Cc1ccc(NC2=CC(=O)c3sc(C)nc3C2=O)cc1 | 58.6 | – |
| COc1ccc2[nH]c(SCc3ncc(C)c(OC)c3C)nc2c1 | 7.26 | – |
| O=C(CCCCCCNC(=O)c1cnc(N(c2ccccc2)c2ccccc2)nc1)NO | 97.5 | – |
| COc1cc2c(cc1OC)-c1c(C)c3ccc(OC)c(OC)c3c[n+]1CC2 | -0.34 | – |
| COLISTIMETHATE SODIUM, CHEMBL1201441 | – | 0.02 |
| CO[C@H]1CC[C@@H](C(=O)c2ccc3nc4c(cc3c2)CCCO4)CC1 | 1.73 | – |
| CC[C@@H](Nc1c(Nc2cccc(C(=O)N(C)C)c2O)c(=O)c1=O)c1ccc(C)o1 | -5.03 | – |
